Source: PubChem BioAssay (Sanford-Burnham Center for Chemical Genomics)
Hits are enriched below; roughly 2.2% of the tested compounds scored in any of these assays.
CF NFkB block = inhibitors of cystic fibrosis induced NF-kB | inhibition, % at 5 µM | KKLEB NF-kB-GFP reporter, PAF-induced, GFP fluorescence overnight | 0.86% of 360,000 active;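 active = at least 50% inhibition at 5 µM, scaled per plate between neutral and stimulator controls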;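 also: PAF is a Pseudomonas aeruginosa culture filtrate used as stimulus; plate controls were PAF-stimulated DMSO wells for no effect and unstimulated DMSO wells for full effect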
C8 TRAIL sens = sensitizes caspase-8 expressing cells to TRAIL | NB7+C8 cells + TRAIL, ATPlite viability luminescence | inhibition (viability loss, TRAIL sensitization), % at 10 µM | 1% of 360,000 active | AID 624354;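 active = compounds causing at least 50% loss of cell viability in the single-dose screen, relative to plate controls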
iPSC survival up = enhancers of human iPSC single-cell survival; hiPSC single-cell survival, ATPlite luminescence; 100% = ROCK inhibitor wells, 0% = DMSO; survival enhancement, % at 20 µM; AID 602274; 0.044% of 360,000 active; in the data active = survival enhancement above about 18%;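 also: cells exposed to compounds for 16 hours before the ATP read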
PPC-1+TRAIL kill = compounds killing PPC-1 cancer cells with TRAIL present (potentiator screen, no TRAIL-free arm); 0.41% of 220,000 active; cell killing (% activity), % at 4 µM or 5 µM; AID 1443; PPC-1 cells + TRAIL, ATPLite viability luminescence;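 active = cell killing above 50% in the first pass at 4 µM, then a duplicate retest at 5 µM averaging 50% or more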;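 also: plate controls were cells with TRAIL plus DMSO for no effect and medium-only wells lacking cells for full effect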
KKLEB cytotox = CF airway cell cytotoxicity counter-screen. KKLEB CF airway cells viability, ATPlite luminescence, overnight; active compounds read low; cells stimulated with P. aeruginosa culture filtrate. activity change (cytotoxicity), % at 5 µM. 0.36% of 360,000 active. AID 602141;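 active = corrected activity change at or below -50% at 5 µM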
HIF-2a block = HIF-2a inhibition; 786-0 RCC cells HIF-2a reporter, luciferase luminescence, overnight; inhibition, % at 18.8 µM; 0.72% of 360,000 active; AID 624352;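 active = inhibition of the luminescence signal of 40% or more relative to plate controls, in a single-dose primary screen at 18.75 µM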
HIF-2a conf = confirmation of HIF-2a inhibitors; shares compounds with HIF-2a block; 786-0 RCC cells, HIF-2a luciferase reporter luminescence, overnight; inhibition, % at 18.8 µM; 56% of 1,800 active; AID 651580;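 active = mean inhibition across four replicates of at least 40 percent at the single tested concentration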
HIF-1a counter = HIF-1a inhibition counter-screen for HIF-2a hits; shares compounds with HIF-2a block; MiaPaCa-2 HIF-1a luciferase reporter, desferoxamine, overnight; inhibition, % at 18.8 µM; 72% of 1,800 active; AID 651589;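 active = mean inhibition of the reporter signal across four replicates at the single tested dose of 50% or more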
* marks the source's active call; other numbers are inactive results.

`COc1cccc(C(=O)C(C#N)=C(SC)SC)c1` gave CF NFkB block 66*, C8 TRAIL sens 45, iPSC survival up -1, PPC-1+TRAIL kill 2, KKLEB cytotox -58*, HIF-2a block 80*, HIF-2a conf 91* and HIF-1a counter 29.
Screening O=C(NCc1cc(C(F)(F)F)ccc1Cl)c1cccc2c1C(=O)c1ccc(N3CCC(N4CCCCC4)CC3)cc1S2(=O)=O returned CF NFkB block -15, C8 TRAIL sens 96*, iPSC survival up -5, KKLEB cytotox -14, HIF-2a block 92*, HIF-2a conf -4 and HIF-1a counter 100*.
`CN1C/C(=C\c2ccc(N3CCOCC3)cc2)C(=O)/C(=C/c2ccc(N3CCOCC3)cc2)C1` gave CF NFkB block -64, C8 TRAIL sens 23, iPSC survival up -1, PPC-1+TRAIL kill 18, KKLEB cytotox 19 and HIF-2a block 10.
For CCCc1[nH]n(-c2nc3ccccc3s2)c(=O)c1C=NCCCOC the results were CF NFkB block -12, C8 TRAIL sens -10, iPSC survival up -1, PPC-1+TRAIL kill 5, KKLEB cytotox 6 and HIF-2a block -38.
`Fc1ccc(Sc2nc(-c3ccccc3)nnc2C(F)(F)F)cc1` gave CF NFkB block 9, C8 TRAIL sens 29, iPSC survival up -3, PPC-1+TRAIL kill 3, KKLEB cytotox -6, HIF-2a block 85*, HIF-2a conf 26 and HIF-1a counter 89*.
For COc1ccc(CN(C(=O)c2cc(=O)c3cc(C)cc(C)c3o2)C2CCS(=O)(=O)C2)cc1 (configuration not stated) the results were CF NFkB block 14, C8 TRAIL sens 24, iPSC survival up 0, PPC-1+TRAIL kill 17, KKLEB cytotox 0 and HIF-2a block 14.
COc1ccc(-c2cc(-c3ccccc3)c(C#N)c(S(C)=O)n2)cc1 (configuration not stated) was read as CF NFkB block 13, C8 TRAIL sens 91*, iPSC survival up -6, PPC-1+TRAIL kill 40, KKLEB cytotox -28, HIF-2a block 76*, HIF-2a conf 31 and HIF-1a counter 98*.
For S=C(Nc1ccccc1)Nc1nc2ccccc2n1CCOc1ccccc1 the results were CF NFkB block -4, C8 TRAIL sens 4, iPSC survival up 1, PPC-1+TRAIL kill 18, KKLEB cytotox 5, HIF-2a block 90*, HIF-2a conf -64 and HIF-1a counter 97*.
CC(C)C(=O)N1CCN(c2ccc(NC(=O)c3ccc4c(c3)OCCO4)cc2)CC1 was read as CF NFkB block 14, C8 TRAIL sens -16, iPSC survival up 0, PPC-1+TRAIL kill 22, KKLEB cytotox -4, HIF-2a block 42*, HIF-2a conf -2 and HIF-1a counter -4.
`O=C(N=Nc1c(O)[nH]c2ccccc12)c1ccc(CN2CCOCC2)cc1` gave CF NFkB block -10, C8 TRAIL sens 8, iPSC survival up -2, PPC-1+TRAIL kill 6, KKLEB cytotox -8 and HIF-2a block -47.
For CCSc1ncnc2c1oc1ccccc12 the results were CF NFkB block -3, C8 TRAIL sens -14, iPSC survival up 0, PPC-1+TRAIL kill -12, KKLEB cytotox 4 and HIF-2a block -36.
`COC(=O)c1ccccc1NC(=O)c1cc(C2CC2)on1` gave CF NFkB block -37, C8 TRAIL sens 13, iPSC survival up 0, PPC-1+TRAIL kill 13, KKLEB cytotox 11 and HIF-2a block -35.
`Cc1ccc(C(=O)/C=C/Nc2ccccc2C(N)=O)o1` gave CF NFkB block -16, C8 TRAIL sens 37, iPSC survival up -3, PPC-1+TRAIL kill 0, KKLEB cytotox -4 and HIF-2a block -288.
Cc1cc(NC(=O)/C=C/c2ccc(F)cc2)n(-c2nc3ccccc3[nH]2)n1 was read as CF NFkB block 40, C8 TRAIL sens 44, iPSC survival up -2, PPC-1+TRAIL kill 45, KKLEB cytotox -30 and HIF-2a block -25.
CCc1cc(SC#N)cc(CC)c1NC(=O)CCl was read as CF NFkB block 39, C8 TRAIL sens -4, iPSC survival up -1, PPC-1+TRAIL kill -1, KKLEB cytotox -30, HIF-2a block 49*, HIF-2a conf 35 and HIF-1a counter -23.
Screening Cc1ccc(C(=O)NCc2ccco2)cc1S(=O)(=O)N1CCCC1 returned CF NFkB block 13, C8 TRAIL sens 10, iPSC survival up 0, KKLEB cytotox -1 and HIF-2a block 2.
For C=CS(=O)(=O)c1sc(Cl)c(N2CCOCC2)c1[N+](=O)[O-] the results were CF NFkB block 31, C8 TRAIL sens -9, iPSC survival up 0, PPC-1+TRAIL kill 1, KKLEB cytotox -4, HIF-2a block 66*, HIF-2a conf 75* and HIF-1a counter -3.
For CN(C)C(=O)/C(C#N)=C\c1cc(Br)c(Sc2ccc(Cl)cc2)o1 the results were CF NFkB block 31, C8 TRAIL sens 4, iPSC survival up -2, PPC-1+TRAIL kill 4, KKLEB cytotox -22, HIF-2a block 57*, HIF-2a conf 15 and HIF-1a counter 103*.
For Cc1noc(C)c1COc1ccc(C(=O)N2CCC(C(N)=O)CC2)cc1 the results were CF NFkB block 6, C8 TRAIL sens -3, iPSC survival up 1, KKLEB cytotox -25 and HIF-2a block 2.
Screening CCOC(=O)C(=Cc1cc(=O)c(OC)co1)C(=O)OCC returned CF NFkB block 85*, C8 TRAIL sens -3, iPSC survival up 6, PPC-1+TRAIL kill 40, KKLEB cytotox 28, HIF-2a block 94*, HIF-2a conf 99* and HIF-1a counter 106*.
CSc1cc(-c2ccccc2)n(Cc2c(Cl)cccc2Cl)c(=O)c1C#N was read as CF NFkB block 24, C8 TRAIL sens 17, iPSC survival up 0, PPC-1+TRAIL kill 8, KKLEB cytotox -33 and HIF-2a block 17.
`Cc1nc2cc(-c3ccccc3)nn2c(C)c1CCC(=O)NCc1ccco1` gave CF NFkB block 2, C8 TRAIL sens 7, iPSC survival up -1, PPC-1+TRAIL kill -14, KKLEB cytotox 0, HIF-2a block 69*, HIF-2a conf 79* and HIF-1a counter 37.
